“And” between values parts separate entries of the source, which are not always exact repeats. Equal values may be shown once. About 2,000 (36%) of roughly 5,500 compounds were called active. About 18% were inconclusive and are not listed. No stated cut-off is given here; in the data, active means normalized growth mostly below about 0.91 (no sharp cut-off); inconclusive means no clear call, values can overlap the other calls; inactive means mostly above about 0.92. The list shows a part of the results.
Test: chemical genetic growth profiling, strain panel (AID 1159580);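 further: tested at 20 µM; growth read once vehicle control cultures reached saturation at 30 °C; 1 = growth at the plate median or of vehicle wells; lower values mean less growth of the strain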
Settings: S. cerevisiae deletion strains, growth OD

Measured: normalized growth

CCCCN(CC)c1c([N+](=O)[O-])cc(C(F)(F)F)cc1[N+](=O)[O-]
inactive: locus YAL013W, strain DEP1, active compounds read low 1.01 | locus YAL021C, strain ccr4, active compounds read low 0.998 | locus YAL026C, strain drs2, active compounds read low 1.02 | locus YAL030W, strain snc1, active compounds read low 1.02 | locus YBL061C, strain skt5, active compounds read low 1 | locus YBR009C, strain hhf1, active compounds read low 1 | locus YBR021W, strain FUR4, active compounds read low 1.03 | locus YBR023C, strain chs3, active compounds read low 1.01 | locus YBR171W, strain sec66, active compounds read low 1.03 | locus YBR229C, strain ROT2, active compounds read low 0.999 | locus YBR231C, strain swc5, active compounds read low 1 | locus YBR279W, strain paf1, active compounds read low 1.01 | locus YCL011C, strain gbp2, active compounds read low 1 | locus YCL016C, strain dcc1, active compounds read low 1.01 | locus YCL029C, strain bik1, active compounds read low 1.02 | locus YCL061C, strain MRC1, active compounds read low 1.01 | locus YCL069W, strain vba3, active compounds read low 1.02 | locus YCR088W, strain abp1, active compounds read low 1.01 | locus YDL005C, strain med2, active compounds read low 1.02 | locus YDL035C, strain GPR1, active compounds read low 1.02 | locus YDL040C, strain nat1, active compounds read low 1.01 | locus YDL074C, strain BRE1, active compounds read low 1.03 | locus YDL101C, strain DUN1, active compounds read low 1.01 | locus YDL134C, strain PPH21, active compounds read low 1.01 | locus YDL185W, strain tfp1, active compounds read low 1.03 | locus YDL192W, strain arf1, active compounds read low 1.02 | locus YDR001C, strain nth1, active compounds read low 1.01 | locus YDR069C, strain doa4, active compounds read low 1 | locus YDR101C, strain arx1, active compounds read low 1.01 | locus YDR137W, strain rgp1, active compounds read low 0.98 | locus YDR150W, strain NUM1, active compounds read low 1.01 | locus YDR159W, strain sac3, active compounds read low 1 | locus YDR162C, strain NBP2, active compounds read low 1.02 | locus YDR195W, strain ref2 1.01 | locus YDR297W, strain sur2, active compounds read low 1 | locus YDR318W, strain mcm21, active compounds read low 1.01 | locus YDR334W, strain swr1, active compounds read low 1.02 | locus YDR335W, strain msn5, active compounds read low 1.02 | locus YDR388W, active compounds read low 1.01 | locus YDR392W, strain spt3, active compounds read low 1.01 | locus YDR502C, strain sam2, active compounds read low 1.01 | locus YEL003W, strain gim4, active compounds read low 1.02 | locus YEL037C, strain rad23, active compounds read low 1.01 | locus YEL061C, strain CIN8 (second series), active compounds read low 1.03 | locus YEL061C, strain CIN8, active compounds read low 1.01 | locus YER015W, strain faa2, active compounds read low 1.02 | locus YER016W, strain bim1, active compounds read low 1.01 | locus YER110C, active compounds read low 1.02 | locus YER111C, strain swi4, active compounds read low 1.01 | locus YER155C, strain BEM2 (second series), active compounds read low 1.03 | locus YER155C, strain BEM2, active compounds read low 1.01 | locus YER167W, strain BCK2, active compounds read low 1.01 | locus YFR010W, strain ubp6, active compounds read low 1.02 | locus YGL078C, strain dbp3, active compounds read low 1.01 | locus YGL086W, strain mad1, active compounds read low 1.01 | locus YGL167C, strain pmr1, active compounds read low 1.01 | locus YGL173C, strain kem1, active compounds read low 1.01 | locus YGL227W, strain vid30, active compounds read low 1.01 | locus YGL240W, strain doc1, active compounds read low 1.02 | locus YGL248W, strain PDE1, active compounds read low 1 | locus YGL253W, strain hxk2, active compounds read low 1.02 | locus YGR078C, strain PAC10, active compounds read low 1.01 | locus YGR135W, strain pre9, active compounds read low 1.01 | locus YGR229C, strain SMI1, active compounds read low 1.02 | locus YGR252W, strain gcn5, active compounds read low 1.05 | locus YHR013C, strain ard1, active compounds read low 1.06 | locus YHR027C, strain rpn1, active compounds read low 1.03 | locus YHR030C, strain SLT2, active compounds read low 1.01 and 1.08 | locus YHR079C, strain IRE1 (second series), active compounds read low 1.01 | locus YHR079C, strain IRE1, active compounds read low 1.03 | locus YHR094C, strain hxt1, active compounds read low 1.01 | locus YHR129C, strain ARP1, active compounds read low 1.01 | locus YHR142W, strain chs7, active compounds read low 1.02 | locus YHR200W, strain rpn10, active compounds read low 1.01 | locus YIL066C, strain RNR3, active compounds read low 1.01 | locus YIL073C, strain SPO22, active compounds read low 1.02 | locus YIL125W, strain kgd1, active compounds read low 1.01 | locus YIR030C, strain dcg1, active compounds read low 1.01 | locus YJL092W, strain hpr5, active compounds read low 1.01 | locus YJL095W, strain BCK1 (second series), active compounds read low 1.01 | locus YJL095W, strain BCK1, active compounds read low 0.996 and 1.05 | locus YJL115W, strain asf1, active compounds read low 1.01 | locus YJL129C, strain trk1, active compounds read low 1.01 | locus YJL134W, strain LCB3, active compounds read low 1.01 | locus YJL154C, strain vps35, active compounds read low 1.02 | locus YJL164C, strain tpk1, active compounds read low 1.01 | locus YJL166W, strain qcr8, active compounds read low 1 | locus YJL168C, strain set2, active compounds read low 1.01 | locus YJL187C, strain SWE1 (second series), active compounds read low 1.01 | locus YJL187C, strain SWE1, active compounds read low 1.01 | locus YJR043C, strain POL32, active compounds read low 1.02 | locus YJR066W, strain TOR1, active compounds read low 0.992

From PubChem BioAssay AID1159580 (chemical genetic matrix, 2015)
